Usually inhibition stands for the relative decrease from the control value, in per cent.

We go through 4 compounds from PubChem BioAssay.

Values joined by “and” are separate entries in the source; they are usually repeats but may differ in a detail not shown here. Identical values can stand only once. Some structures have more than one record in an assay (separate samples or runs), and their calls can disagree. Active and inactive are the calls of the source. Unless noted, no stated cut-off is given here; in the data, active means inhibition above about 80%; inactive means the rest.

The nature of the first assay: growth inhibition, single agent or in combination, cell-based, chromothripsis tumors, cisplatin or BGB combos (AID 1671449).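 Further: cells exposed for 96 hours; 0% = vehicle DMSO and 100% = killing by high DMSO.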 Particulars: LFS_MB_P medulloblastoma cells, at 0.5 µM, stronger effect = higher value.
On to `CCn1cc(C(=O)O)c(=O)c2cc(F)c(N3CCNCC3)nc21`, for which the inhibition was 95.5% (active) and -29.1% (inactive).

With `O=C(O)CCCCCCCC(=O)O`, the inhibition is 14.6% (inactive).

As to `O=NN(CCCl)C(=O)NCCCl`, the inhibition is -2.88% (inactive).

On to `Cc1oncc1C(=O)Nc1ccc(C(F)(F)F)cc1`, for which the inhibition is -30.3% (inactive).

The same assay, now with this note: LFS_MB_P medulloblastoma cells, measured here: combination with BGB IC20, at 0.005 µM.
Take `CCn1cc(C(=O)O)c(=O)c2cc(F)c(N3CCNCC3)nc21`: the inhibition was -19.8% and -22.4%.

`O=C(O)CCCCCCCC(=O)O`: the inhibition is -16.4%.

On to `O=NN(CCCl)C(=O)NCCCl`, for which the inhibition was -4.26%.

With `Cc1oncc1C(=O)Nc1ccc(C(F)(F)F)cc1`, the inhibition is -32.3%.

Still in this assay, the particulars now being: LFS_MB_P medulloblastoma cells, measured here: combination with BGB IC40, at 0.005 µM.
Turning to `CCn1cc(C(=O)O)c(=O)c2cc(F)c(N3CCNCC3)nc21`, the inhibition is -56.7% and 0.955%.

In the case of `O=C(O)CCCCCCCC(=O)O`, the inhibition was -8.17%.

In the case of `O=NN(CCCl)C(=O)NCCCl`, the inhibition is -31.6%.

For `Cc1oncc1C(=O)Nc1ccc(C(F)(F)F)cc1`, the inhibition is -17.1%.

The assay is the same for the next values; noted with them: LFS_MB_P medulloblastoma cells, measured here: combination with BGB IC40, at 0.05 µM.
Turning to `CCn1cc(C(=O)O)c(=O)c2cc(F)c(N3CCNCC3)nc21`, the inhibition is -47.1% and -2.69%.

For the compound `O=C(O)CCCCCCCC(=O)O`, the inhibition was 6.68%.

On to `O=NN(CCCl)C(=O)NCCCl`, for which the inhibition is -3.31%.

Consider `Cc1oncc1C(=O)Nc1ccc(C(F)(F)F)cc1`, for which the inhibition is -23.8%.

Still in this assay, the particulars now being: LFS_MB_P medulloblastoma cells, measured here: combination with cisplatin, at 0.5 µM, stronger effect = higher value.
On to `CCn1cc(C(=O)O)c(=O)c2cc(F)c(N3CCNCC3)nc21`, for which the inhibition is 108% and -48.6%.

`O=C(O)CCCCCCCC(=O)O`: the inhibition stood at 8.46%.

On to `O=NN(CCCl)C(=O)NCCCl`, for which the inhibition was found to be 2.24%.

On to `Cc1oncc1C(=O)Nc1ccc(C(F)(F)F)cc1`, for which the inhibition was -32.5%.

Staying with this assay, now noted: LFS_MB_P medulloblastoma cells, measured here: combination with cisplatin, at 5 µM, stronger effect = higher value.
Turning to `CCn1cc(C(=O)O)c(=O)c2cc(F)c(N3CCNCC3)nc21`, the inhibition is -38.7% and -12%.

For the compound `O=C(O)CCCCCCCC(=O)O`, the inhibition is -13.6%.

`O=NN(CCCl)C(=O)NCCCl`: the inhibition is -36.8%.

Turning to `Cc1oncc1C(=O)Nc1ccc(C(F)(F)F)cc1`, the inhibition is 34.4%.

The nature of a further assay: growth inhibition, single agent and combos, cell-based, chromothripsis tumors, cisplatin or BGB combos (AID 1671450).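 Further: cells exposed to compound for four days; 0% = vehicle DMSO and 100% = cell killing by high DMSO.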 Particulars: HDN33 neuroblastoma cells, BGB combo, at 5 µM, stronger effect = higher value.
Turning to `CCn1cc(C(=O)O)c(=O)c2cc(F)c(N3CCNCC3)nc21`, the inhibition is -53.5% and -12.2%.

On to `O=C(O)CCCCCCCC(=O)O`, for which the inhibition was -29.2%.

Take `O=NN(CCCl)C(=O)NCCCl`: the inhibition was -14.5%.

For `Cc1oncc1C(=O)Nc1ccc(C(F)(F)F)cc1`, the inhibition was determined as 22.1%.

Still in this assay, the particulars now being: HDN33 neuroblastoma cells, at 0.5 µM, stronger effect = higher value.
For `CCn1cc(C(=O)O)c(=O)c2cc(F)c(N3CCNCC3)nc21`, the inhibition was -20.8% (inactive) and 3.72% (inactive).

On to `O=C(O)CCCCCCCC(=O)O`, for which the inhibition was -40.9% (inactive).

As for `O=NN(CCCl)C(=O)NCCCl`, the inhibition was 6.29% (inactive).

As to `Cc1oncc1C(=O)Nc1ccc(C(F)(F)F)cc1`, the inhibition was -14.7% (inactive).

The same assay, now with this note: HDN33 neuroblastoma cells, cisplatin combo, at 5 µM, stronger effect = higher value.
In the case of `CCn1cc(C(=O)O)c(=O)c2cc(F)c(N3CCNCC3)nc21`, the inhibition is -17.5% and -19.5%.

On to `O=C(O)CCCCCCCC(=O)O`, for which the inhibition was -22.7%.

On to `O=NN(CCCl)C(=O)NCCCl`, for which the inhibition was -3.04%.

Regarding `Cc1oncc1C(=O)Nc1ccc(C(F)(F)F)cc1`, the inhibition was determined as 36.7%.

The same assay, now with this note: HDN33 neuroblastoma cells, measured here: with BGB IC20 combination, at 0.5 µM, stronger effect = higher value.
As to `CCn1cc(C(=O)O)c(=O)c2cc(F)c(N3CCNCC3)nc21`, the inhibition is -36.2% and -5.94%.

`O=C(O)CCCCCCCC(=O)O`: the inhibition is -45.6%.

For `O=NN(CCCl)C(=O)NCCCl`, the inhibition worked out at 11.2%.

Regarding `Cc1oncc1C(=O)Nc1ccc(C(F)(F)F)cc1`, the inhibition came out at 2.4%.

The assay is the same for the next values; noted with them: HDN33 neuroblastoma cells, measured here: with cisplatin IC20 combination, at 0.5 µM, stronger effect = higher value.
In the case of `CCn1cc(C(=O)O)c(=O)c2cc(F)c(N3CCNCC3)nc21`, the inhibition was 4.58% and 5.43%.

In the case of `O=C(O)CCCCCCCC(=O)O`, the inhibition is -37.4%.

With `O=NN(CCCl)C(=O)NCCCl`, the inhibition is -4.17%.

For `Cc1oncc1C(=O)Nc1ccc(C(F)(F)F)cc1`, the inhibition was -16.7%.

The same assay, now with this note: HDN33 neuroblastoma cells, single agent, at 5 µM, stronger effect = higher value.
For the compound `CCn1cc(C(=O)O)c(=O)c2cc(F)c(N3CCNCC3)nc21`, the inhibition was -41.7% and 2.78%.

`O=C(O)CCCCCCCC(=O)O`: the inhibition was -34.5%.

Turning to `O=NN(CCCl)C(=O)NCCCl`, the inhibition was -8.15%.

Consider `Cc1oncc1C(=O)Nc1ccc(C(F)(F)F)cc1`, for which the inhibition came to 48%.

A further assay can be described thus: growth inhibition, single agents and combos, ICB984, cell-based, cisplatin or BGB combos, synergistic combos for chromothripsis tumors (AID 1671451; call rule not given here;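 further: cells exposed for 96 hours before readout; 0% = vehicle DMSO and 100% = killing by high DMSO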). To be noted: ICB984 medulloblastoma cells, drug combinations, BGB IC20 combo, at 0.005 µM, stronger effect = higher value.
`CCn1cc(C(=O)O)c(=O)c2cc(F)c(N3CCNCC3)nc21`: the inhibition was -24.2% and -17.5%.

As to `O=C(O)CCCCCCCC(=O)O`, the inhibition is -5.6%.

Turning to `O=NN(CCCl)C(=O)NCCCl`, the inhibition came to 5.44%.

Consider `Cc1oncc1C(=O)Nc1ccc(C(F)(F)F)cc1`, for which the inhibition is 16.5%.

The same assay, now with this note: ICB984 medulloblastoma cells, drug combinations, BGB IC40 combo, at 0.005 µM, stronger effect = higher value.
Take `CCn1cc(C(=O)O)c(=O)c2cc(F)c(N3CCNCC3)nc21`: the inhibition is -20.3% and -26.8%.

As for `O=C(O)CCCCCCCC(=O)O`, the inhibition is -44.6%.

As for `O=NN(CCCl)C(=O)NCCCl`, the inhibition is -42.6%.

Consider `Cc1oncc1C(=O)Nc1ccc(C(F)(F)F)cc1`, for which the inhibition was -7.12%.

Still in this assay, the particulars now being: ICB984 medulloblastoma cells, drug combinations, BGB IC40 combo, at 0.05 µM, stronger effect = higher value.
Consider `CCn1cc(C(=O)O)c(=O)c2cc(F)c(N3CCNCC3)nc21`, for which the inhibition was -25.4% and -9.4%.

For `O=C(O)CCCCCCCC(=O)O`, the inhibition is -20.8%.

Turning to `O=NN(CCCl)C(=O)NCCCl`, the inhibition was -39%.

With `Cc1oncc1C(=O)Nc1ccc(C(F)(F)F)cc1`, the inhibition turned out to be 33.8%.

Staying with this assay, now noted: ICB984 medulloblastoma cells, drug combinations, at 0.5 µM, stronger effect = higher value.
Turning to `CCn1cc(C(=O)O)c(=O)c2cc(F)c(N3CCNCC3)nc21`, the inhibition is -21.1% (inactive) and -10.7% (inactive).

In the case of `O=C(O)CCCCCCCC(=O)O`, the inhibition is -26.1% (inactive).

Turning to `O=NN(CCCl)C(=O)NCCCl`, the inhibition is -40.7% (inactive).

`Cc1oncc1C(=O)Nc1ccc(C(F)(F)F)cc1`: the inhibition was -22.9% (inactive).

Still in this assay, the particulars now being: ICB984 medulloblastoma cells, drug combinations, cisplatin combo, at 0.05 µM, stronger effect = higher value.
With `CCn1cc(C(=O)O)c(=O)c2cc(F)c(N3CCNCC3)nc21`, the inhibition was -31.9% and -9.4%.

For `O=C(O)CCCCCCCC(=O)O`, the inhibition was -24.1%.

As for `O=NN(CCCl)C(=O)NCCCl`, the inhibition is -44.5%.

`Cc1oncc1C(=O)Nc1ccc(C(F)(F)F)cc1`: the inhibition was determined as 31.4%.

The same assay, now with this note: ICB984 medulloblastoma cells, drug combinations, cisplatin combo, at 0.5 µM, stronger effect = higher value.
In the case of `CCn1cc(C(=O)O)c(=O)c2cc(F)c(N3CCNCC3)nc21`, the inhibition was -30.1% and -9.09%.

As for `O=C(O)CCCCCCCC(=O)O`, the inhibition is -19.2%.

Take `O=NN(CCCl)C(=O)NCCCl`: the inhibition was -65.9%.

Regarding `Cc1oncc1C(=O)Nc1ccc(C(F)(F)F)cc1`, the inhibition was -18.9%.
